From the supplement of paper PMC4166925
± gives the standard deviation of the averaged measurements. Whole data set: some 33,000 sequences, median “E-score (dimensionless, -0.5 to 0.5)” near -0.049, cut for the highest 2% near 0.37. The entries come from a sample that favours the highest values as a whole.
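Further: 200 nM protein in PBS on universal arrays averaged over duplicate arrays.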

These sequences were tested on T1, PmTbr T-box DNA-binding domain (GST fusion) (assay: PBM E-score of 8-mer (E-score (dimensionless, -0.5 to 0.5)); Tbr is Tbrain of the sea star Patiria miniata (Pm) or the sea urchin Strongylocentrotus purpuratus (Sp); higher = stronger binding preference). Details: the construct has about 5 more residues each side.
T1 sequence: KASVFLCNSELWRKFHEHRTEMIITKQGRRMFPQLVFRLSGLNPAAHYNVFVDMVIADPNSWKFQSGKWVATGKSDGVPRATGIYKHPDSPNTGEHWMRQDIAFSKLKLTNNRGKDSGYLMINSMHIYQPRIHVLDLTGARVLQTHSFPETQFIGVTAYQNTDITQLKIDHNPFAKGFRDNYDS
Experimental: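 Universal protein-binding microarray (Agilent AMADID 016060, 60-bp probes with a 35-bp variable region) incubated with 200 nM GST-fused Patiria miniata Tbr T-box DNA-binding domain (residues 272-466) in PBS pH 7.5. Scored for every ungapped 8-mer (given with its reverse complement) by the Universal PBM Analysis Suite as E-score (modified Wilcoxon-Mann-Whitney enrichment, range -0.5 to 0.5; >0.45 counts as bound) and Z-score of median probe intensity. Two replicate arrays (datasets 1 and 2).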
For CAGATGTC, the “PBM E-score of 8-mer” value was -0.0861 ± 0.049. In the case of GCCTCTTA, the “PBM E-score of 8-mer” value is reported as -0.0658 ± 0.019. With GGGCGCTA the “PBM E-score of 8-mer” value was 0.346 ± 0.018. In the case of AGCCCCAG, the “PBM E-score of 8-mer” value is reported as -0.138 ± 0.057. CACATTGG was tested, and the “PBM E-score of 8-mer” value was 0.281 ± 0.053. For AAAGTGAG, the “PBM E-score of 8-mer” value was 0.219 ± 0.048. AATGACAC was tested, and the “PBM E-score of 8-mer” value was 0.355 ± 0.0044. In the case of CATGCGAA, the “PBM E-score of 8-mer” value is reported as 0.108 ± 0.046. With TAGGTGCA the “PBM E-score of 8-mer” value was 0.22 ± 0.024. With AAGTGAGG the “PBM E-score of 8-mer” value was 0.2407 ± 0.0011. With GTCAGTGA the “PBM E-score of 8-mer” value was 0.122 ± 0.036. With AGAAAGCC the “PBM E-score of 8-mer” value was -0.195 ± 0.021. With AATAGGTG the “PBM E-score of 8-mer” value was 0.428 ± 0.013. For AGGGATAC, the “PBM E-score of 8-mer” value was -0.319 ± 0.026. For CTTACACA, the “PBM E-score of 8-mer” value was 0.277 ± 0.012. In the case of TGGCACCA, the “PBM E-score of 8-mer” value is reported as 0.377 ± 0.0055. With ACCTTAAC the “PBM E-score of 8-mer” value was 0.0595 ± 0.0064. For ACTCTCCG, the “PBM E-score of 8-mer” value was -0.0258 ± 0.0077. With ACTGTGAG the “PBM E-score of 8-mer” value was 0.22 ± 0.017. With AGTGTTGG the “PBM E-score of 8-mer” value was 0.3857 ± 0.0032. CTAGGTGA was tested, and the “PBM E-score of 8-mer” value was 0.398 ± 0.014. For CTAAGTGA, the “PBM E-score of 8-mer” value was 0.225 ± 0.032. With CGTGACGA the “PBM E-score of 8-mer” value was 0.331 ± 0.031. For CTTAGCAC, the “PBM E-score of 8-mer” value was 0.4 ± 0.0047. With CTCGAAGC the “PBM E-score of 8-mer” value was -0.0159 ± 0.011. For CTTACCTA, the “PBM E-score of 8-mer” value was -0.153 ± 0.059. In the case of AACCTCAA, the “PBM E-score of 8-mer” value is reported as -0.113 ± 0.028. For GACACCGA, the “PBM E-score of 8-mer” value was 0.286 ± 0.024. GCGCTAAA was tested, and the “PBM E-score of 8-mer” value was 0.394 ± 0.012. AACACATC was tested, and the “PBM E-score of 8-mer” value was 0.378 ± 0.013. With GATATCAC the “PBM E-score of 8-mer” value was 0.331 ± 0.021. AGGCGTTA was tested, and the “PBM E-score of 8-mer” value was 0.4486 ± 0.0021. In the case of ATGTGATA, the “PBM E-score of 8-mer” value is reported as 0.298 ± 0.048. In the case of CGACGCAC, the “PBM E-score of 8-mer” value is reported as -0.0252 ± 0.048. With CTTTCGCC the “PBM E-score of 8-mer” value was -0.0672 ± 0.025. ATTAGAAG was tested, and the “PBM E-score of 8-mer” value was -0.226 ± 0.053. With CGGCTGAG the “PBM E-score of 8-mer” value was -0.1 ± 0.073. In the case of TCAGTCGA, the “PBM E-score of 8-mer” value is reported as -0.0383 ± 0.035. With CGTTAACA the “PBM E-score of 8-mer” value was 0.372 ± 0.044. For CGTGGCAA, the “PBM E-score of 8-mer” value was 0.122 ± 0.044. For ACTTGTGA, the “PBM E-score of 8-mer” value was 0.411 ± 0.0095. In the case of AACCCTGA, the “PBM E-score of 8-mer” value is reported as -0.108 ± 0.0053. In the case of GCTCACAA, the “PBM E-score of 8-mer” value is reported as 0.132 ± 0.037. With CAAGCTCC the “PBM E-score of 8-mer” value was -0.181 ± 0.059. For ATCGCGAC, the “PBM E-score of 8-mer” value was 0.26 ± 0.021. In the case of ACACGTCA, the “PBM E-score of 8-mer” value is reported as 0.361 ± 0.0048. With GTCAACAA the “PBM E-score of 8-mer” value was 0.293 ± 0.013. AAAGACAA was tested, and the “PBM E-score of 8-mer” value was -0.172 ± 0.069. With AGCGAATA the “PBM E-score of 8-mer” value was 0.0489 ± 0.053. CGCTTCAG was tested, and the “PBM E-score of 8-mer” value was -0.0405 ± 0.068. In the case of AGTGTCGC, the “PBM E-score of 8-mer” value is reported as 0.415 ± 0.019. GCCAGTCA was tested, and the “PBM E-score of 8-mer” value was 0.0625 ± 0.0016. In the case of GGACACCA, the “PBM E-score of 8-mer” value is reported as 0.0777 ± 0.029. With ATGAGCAG the “PBM E-score of 8-mer” value was -0.0322 ± 0.034. For TACTAGTA, the “PBM E-score of 8-mer” value was -0.163 ± 0.035. ACTGACAA was tested, and the “PBM E-score of 8-mer” value was 0.166 ± 0.009. GCTACAGC was tested, and the “PBM E-score of 8-mer” value was -0.2 ± 0.12. With CGAACACC the “PBM E-score of 8-mer” value was 0.3416 ± 0.0028. With CACACGTA the “PBM E-score of 8-mer” value was 0.357 ± 0.0053. For AATACTCT, the “PBM E-score of 8-mer” value was -0.111 ± 0.064. For ATGTGTGA, the “PBM E-score of 8-mer” value was 0.4845 ± 0.00059. GTAGGAAA was tested, and the “PBM E-score of 8-mer” value was -0.0915 ± 0.041. AACACGGC was tested, and the “PBM E-score of 8-mer” value was 0.162 ± 0.017. In the case of AAGTGTGC, the “PBM E-score of 8-mer” value is reported as 0.368 ± 0.0052. For GACTGACA, the “PBM E-score of 8-mer” value was 0.142 ± 0.069. For ACACCTGA, the “PBM E-score of 8-mer” value was 0.4657 ± 0.0021. AAAATCGT was tested, and the “PBM E-score of 8-mer” value was 0.158 ± 0.078. For CACACGGC, the “PBM E-score of 8-mer” value was 0.0461 ± 0.026. CCCGAATC was tested, and the “PBM E-score of 8-mer” value was 0.00343 ± 0.029. CTCCCCAA was tested, and the “PBM E-score of 8-mer” value was -0.12 ± 0.0034. ATGTGAGG was tested, and the “PBM E-score of 8-mer” value was 0.215 ± 0.026. ATGTGTCC was tested, and the “PBM E-score of 8-mer” value was 0.0956 ± 0.026. With GGTGCGAC the “PBM E-score of 8-mer” value was 0.462 ± 0.017. CCGCGCGA was tested, and the “PBM E-score of 8-mer” value was 0.226 ± 0.0095. For CTTTCGCA, the “PBM E-score of 8-mer” value was 0.411 ± 0.015. With ATGTTAAC the “PBM E-score of 8-mer” value was 0.161 ± 0.015. CCATCAGG was tested, and the “PBM E-score of 8-mer” value was 0.0307 ± 0.054. In the case of CGTGTTAC, the “PBM E-score of 8-mer” value is reported as 0.349 ± 0.015. With CCGACACA the “PBM E-score of 8-mer” value was 0.37 ± 0.028. With GACAGGCA the “PBM E-score of 8-mer” value was -0.0532 ± 0.041. In the case of AAGGTGAA, the “PBM E-score of 8-mer” value is reported as 0.185 ± 0.013. AGGTGATC was tested, and the “PBM E-score of 8-mer” value was 0.219 ± 0.0025. With GATCACAA the “PBM E-score of 8-mer” value was 0.163 ± 0.045. In the case of GCTTGGTA, the “PBM E-score of 8-mer” value is reported as -0.112 ± 0.032. CACACCTA was tested, and the “PBM E-score of 8-mer” value was 0.476 ± 0.009. In the case of ATGCAATA, the “PBM E-score of 8-mer” value is reported as -0.341 ± 0.0082. In the case of ACGCGAAA, the “PBM E-score of 8-mer” value is reported as 0.133 ± 0.039.
